# Results reported in PubChem BioAssay (NCATS).
# Inconclusive results are not listed. The list shows a part of the results. Entries that show only a call come without a potency. Activity calls are given as the source filed them. Calls come from the whole dose curve; as a rule, active = well fitted curve in the direction sought with a large enough effect; inconclusive = small, poorly fitted or top-dose-only effect, or another doubt; inactive = no such curve, though single readings can be large; an effect the other way counts as inactive or inconclusive.
# Key:
# [1] = Counterscreen for APE1 Inhibitors: Fluorescent Dye Displacement Assay (AID 2564);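 note: loss of thiazole orange fluorescence as the dye is displaced from duplex DNA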
# How it was run: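 ThO 250 nM + dsDNA 50 nM (THF abasic site, 5'-TAMRA), Tris-HCl pH7.5/50mM NaCl/2 mM MgCl2/0.01% Tween-20; compounds pin-transferred; ex 480/em 540 nm endpoint. Neutral = no compound; no-DNA ThO wells = negative control.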
# [2] = molecular target: Endonuclease 4 (Escherichia coli (strain K12)) (UniProt P0A6C1); assay: Counterscreen for APE1 Inhibitors: qHTS Assay for Inhibitors of Endonuclease IV (AID 2565)
# Text: Assay Provider: David M. Wilson, III, National Institute on Aging, NIH
# Screening Center PI: Austin, C.P.
# Screening Center: NIH Chemical Genomics Center [NCGC]
# Escherichia coli endonuclease IV (Endo IV) is the key member of the AP endonuclease superfamily that catalyzes the cleavage of damaged DNA backbone immediately 5' of an AP site. E. coli EndoIV has the same functional activities as human APE1 but has no sequence or structural homology to the human protein. Herein, we utilize E. coli EndoIV to counter screen compound libraries as part of a high-throughput campaign for APE1 inhibitor identification. […]
# Inhibition of APE1 activity was screened by utilizing double-stranded short substrate containing tetrahydrofuran (THF) abasic site labeled with rhodamine-type fluorophore (TAMRA) at the 5'-end and with non-fluorescent Black Hole Quencher-2 (BHQ-2) at the opposing 3'-end. An increase in the fluorescence intensity due to incision of the abasic site by APE1 was used to measure the enzyme activity. […]
# Three uL of enzyme were dispensed to 1536-well Greiner black solid bottom plates. […] The plates were immediately transferred into ViewLux High-throughput CCD imager (Perkin-Elmer) in order to measure the reaction progress in kinetic mode (three reads every 60 seconds) using 525 nm excitation and 598 nm emission fluorescence protocol. […]
# [3] = molecular target: DNA repair nuclease/redox regulator APEX1 (Homo sapiens) (UniProt P27695); assay: Confirmation qHTS Assay for Inhibitors of the Human Apurinic/apyrimidinic Endonuclease 1 (APE1) (AID 2572);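 note: fluorescence gain from purified APE1 cutting a TAMRA/BHQ-2 THF abasic duplex; nearly all actives have a fitted effect of over 30% in size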
# DNA repair nuclease/redox regulator APEX1 (Homo sapiens), sequence (P27695 whole entry, looked up): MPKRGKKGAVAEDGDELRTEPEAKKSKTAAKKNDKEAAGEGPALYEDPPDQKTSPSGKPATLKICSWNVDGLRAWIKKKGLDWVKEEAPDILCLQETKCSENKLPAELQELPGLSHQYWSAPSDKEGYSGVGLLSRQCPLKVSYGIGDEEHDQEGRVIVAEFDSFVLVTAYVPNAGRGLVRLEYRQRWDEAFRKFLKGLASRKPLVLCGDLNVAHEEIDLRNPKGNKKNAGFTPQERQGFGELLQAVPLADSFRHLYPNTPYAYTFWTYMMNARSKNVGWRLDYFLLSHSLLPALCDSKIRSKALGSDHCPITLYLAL
# How it was run: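 Readout: kinetic fluorescence (Ex 525, Em 598 nm) from APE1 incision of a 5'-TAMRA, 3'-BHQ-2 duplex containing a THF abasic site at 50 nM final. Compound preincubation 15 min, room temperature.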
# [4] = molecular target: DNA repair nuclease/redox regulator APEX1 (Homo sapiens) (UniProt P27695); assay: qHTS FP-Based Assay for Inhibitors of the Human Apurinic/apyrimidinic Endonuclease 1 (APE1) (AID 2573)
# Text: The apurinic/apyrimidinic endonuclease APE1 is the primary mammalian enzyme responsible for the removal of abasic (or AP) sites in DNA and functions centrally in the base excision DNA repair (BER) pathway. […] Thus, targeting APE1 could improve the efficacy of current treatment paradigms by promoting selective sensitization or protection of diseased and normal cells, respectively.
# In order to gain insight into the mode of action of confirmed APE1 inhibitors, we implemented a miniaturized fluorescence polarization assay designed to report on compounds which competitively displace ds-DNA substrate. The fluorescence polarization assay has been implemented in 384- and 1536-well format for binding of TAMRA-labeled double-stranded DNA probe not containing a quencher. The binding of protein to DNA is inhibited by ATA, a general inhibitor of APE1 activity.
# See also related primary fluorogenic assay (AID 2517). […]
# Three uL of enzyme were dispensed to 1536-well Greiner black solid bottom plates. […] The plates were immediately transferred into ViewLux High-throughput CCD imager (Perkin-Elmer) in order to measure the reaction progress in kinetic mode (three reads every 60 seconds) using 525 nm excitation and 598 nm emission fluorescence protocol. The fluorescence intensity difference between the third and the first time points was used to compute reaction progress.
# [5] = molecular target: Cytochrome P450 2C19 (Homo sapiens) (UniProt P33261); assay: qHTS for inhibitors of CYP2C19 against the NCATS DSHEA and TCM libraries (AID 1919974);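 note: luminescence from luciferin released by CYP2C19 oxidation of a pro-luciferin substrate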
# Cytochrome P450 2C19 (Homo sapiens), sequence (P33261 whole entry, looked up): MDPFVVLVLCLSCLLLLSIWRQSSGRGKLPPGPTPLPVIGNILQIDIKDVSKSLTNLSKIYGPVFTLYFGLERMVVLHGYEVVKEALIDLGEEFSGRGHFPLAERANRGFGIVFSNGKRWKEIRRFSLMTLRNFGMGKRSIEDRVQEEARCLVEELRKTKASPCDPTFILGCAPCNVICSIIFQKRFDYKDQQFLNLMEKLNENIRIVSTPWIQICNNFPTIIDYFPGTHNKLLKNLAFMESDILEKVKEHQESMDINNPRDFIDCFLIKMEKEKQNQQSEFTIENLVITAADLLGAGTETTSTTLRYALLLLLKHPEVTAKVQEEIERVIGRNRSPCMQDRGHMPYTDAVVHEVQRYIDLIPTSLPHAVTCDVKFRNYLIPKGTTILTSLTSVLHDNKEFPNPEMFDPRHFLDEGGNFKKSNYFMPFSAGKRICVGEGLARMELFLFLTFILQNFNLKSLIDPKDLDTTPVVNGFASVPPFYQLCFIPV
# How it was run: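 Luminescent P450-Glo readout. Enzyme plus pro-luciferin substrate in manufacturer buffer (typically 100 mM KPO4); 15 min RT preincubation; 1x NADPH regenerating system, 30-45 min RT in the dark; detection reagent 30 min.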
# [6] = molecular target: Nuclear receptor subfamily 1 group I member 2 (Homo sapiens) (UniProt O75469); assay: Dual reporter qHTS for agonist of Pregnane X Receptor (hPXR) against the NCATS DSHEA and TCM libraries: Luminescence readout (AID 1920059)
# Nuclear receptor subfamily 1 group I member 2 (Homo sapiens), sequence (O75469 whole entry, looked up): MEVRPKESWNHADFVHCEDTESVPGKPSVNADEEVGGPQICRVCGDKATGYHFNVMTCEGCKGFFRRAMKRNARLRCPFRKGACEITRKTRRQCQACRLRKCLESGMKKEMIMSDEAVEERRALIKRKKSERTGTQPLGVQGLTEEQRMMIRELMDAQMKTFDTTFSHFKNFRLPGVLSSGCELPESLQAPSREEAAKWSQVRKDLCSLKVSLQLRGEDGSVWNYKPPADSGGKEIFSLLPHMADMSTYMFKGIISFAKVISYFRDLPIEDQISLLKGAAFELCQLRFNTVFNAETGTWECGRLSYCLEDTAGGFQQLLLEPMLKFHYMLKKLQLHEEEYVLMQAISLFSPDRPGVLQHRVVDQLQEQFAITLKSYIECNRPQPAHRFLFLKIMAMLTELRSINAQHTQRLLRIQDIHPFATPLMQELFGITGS
# How it was run: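 hPXR-Luc HepG2 cells, 2000/well in 5% charcoal-stripped FBS medium, attached 5 h, then exposed 24 h at 37C to compounds. Viability by CellTiter-Fluor, then luciferase luminescence with ONE-Glo.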
# [7] = qHTS for differential inhibitors of proliferation of Plasmodium falciparum line W2 (AID 1883); details: Potency: Plasmodium falciparum W2 proliferation inhibition;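 note: potency is the fitted concentration of half-maximal effect; parasites grown with compound for 72 h before lysis and staining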
compound,measurement,setting,value
CCNC[C@H](O)c1cccc(O)c1,outcome,[1],inactive
same,outcome,[2],inactive
same,outcome,[3],inactive
same,outcome,[4],inactive
C=CCc1ccc2c(c1)OCO2,Potency,[5],inactive
same,Potency,[6],inactive
CC(C)C[C@H]1C(=O)N2CCCC2[C@]2(O)O[C@](NC(=O)[C@@H]3C=C4c5cccc6[nH]c(Br)c(c56)C[C@H]4N(C)C3)(C(C)C)C(=O)N12 (some centres not stated),Potency,[7],1.26 µM (active)
